Screening data from PubChem BioAssay.
GLP-1R agonist = agonists of human GLP-1 receptor; P43220; HEK293 GLP-1R CRE-luciferase, luminescence, 4-6 h; cells express a hypersensitive GLP-1R form; Potency, µM (highest dose often 45.6 µM), for the others: top-dose activation, usual class: activators; 380,000 tested, 0.007% active; AID 624172; further: % of control where 0% means no effect
GLS inhibitor = blocks human kidney-isoform glutaminase activity; 410,000 tested, 0.21% active; O94925; Potency, µM (doses to about 45.5 µM), for the others: at the highest dose activity change, negative = inhibition, hits mostly inhibitors; AID 624170; GLS enzymatic activity, qHTS titration; further: on the % scale 0 is the no-effect control and ±100 the full control effect
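Read-out is an Amplex red fluorescence increase coupled through glutamate oxidase and HRP, measured before and after 30 min room-temperature incubation. hKGA is in 45 mM KH2PO4 (pH 8.2) with 0.02% Tween-20; glutamine added as 1mM solution.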
GLP-1R inv ag = acts as inverse agonist at human GLP-1 receptor. P43220. HEK293 GLP-1R CRE-luciferase, luminescence, 24 h; GLP-1R form is constitutively active. Potency, µM (doses to about 38.3 µM), for the others: top-dose activity change, negative = inhibition, actives largely listed as inhibitors. 410,000 tested, 1.6% active. AID 624417; further: on the % scale 0 is the no-effect control and ±100 the full control effect; nearly all actives have a fitted effect of over 55% in size
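qHTS in 1536-well format: reporter HEK293 cells expressing constitutive GLP-1R activity in DMEM + 10% Nu serum, 24 hr with compounds at 37 deg C, luminescence read after 12 min with detection reagent.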
PTHR1 ag = PTHR1 (human) receptor agonism | Q03431 | HEK293 GP2 PTHR1 cells, GloSensor cAMP luminescence, 1 h | Potency, µM (doses to about 115 µM), inactives show at the top dose activation, hits mostly activators | 410,000 tested, 0.075% active | AID 743266; further: nearly all actives have a fitted effect of over 55% in size
Target sequence (Q03431 whole entry, looked up): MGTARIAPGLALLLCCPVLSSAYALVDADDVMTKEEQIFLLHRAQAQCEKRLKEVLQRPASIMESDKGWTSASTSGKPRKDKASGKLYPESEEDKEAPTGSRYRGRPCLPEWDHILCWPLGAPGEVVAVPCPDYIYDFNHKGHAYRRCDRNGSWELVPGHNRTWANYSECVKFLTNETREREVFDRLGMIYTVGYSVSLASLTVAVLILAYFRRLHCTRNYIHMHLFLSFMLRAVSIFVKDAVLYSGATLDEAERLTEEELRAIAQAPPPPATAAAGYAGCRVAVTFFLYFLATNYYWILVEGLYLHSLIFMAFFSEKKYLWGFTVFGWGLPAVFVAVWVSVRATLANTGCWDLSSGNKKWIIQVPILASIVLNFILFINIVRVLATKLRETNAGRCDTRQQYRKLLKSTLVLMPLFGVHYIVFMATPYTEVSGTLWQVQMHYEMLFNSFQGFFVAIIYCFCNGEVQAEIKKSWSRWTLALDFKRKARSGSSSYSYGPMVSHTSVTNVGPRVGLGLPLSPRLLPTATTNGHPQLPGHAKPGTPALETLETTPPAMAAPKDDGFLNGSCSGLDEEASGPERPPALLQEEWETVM
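HEK-293-derived GP2 cells expressing PTHR1 and a GloSensor cAMP reporter, 3,000/well, plated overnight, given luciferin plus IBMX (each 0.5 mM as added) for 1 h at 37 °C, then compound for 1 h at 37 °C. Luminescence was read after 15 min at room temperature.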
Glioma ERSR ind = induces the endoplasmic reticulum stress response in human glioma cells | Potency, µM, for the others: top-dose activation, usual class: activators | U87-MG GRP78 promoter luciferase reporter, 16 h | 420,000 tested, 0.02% active; further: series mostly up to about 76 µM; % of control where 0% means no effect; nearly all actives have a fitted effect of over 35% in size
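ERSR induction read as luciferase luminescence (Bright-Glo, 10 min at room temperature) in stably transfected human U87-MG glioma cells exposed to compounds for 16 h, using GRP78 as sensor.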
ALOX12 inh = inhibitors of human 12S-lipoxygenase ALOX12; P18054; purified 12hLO, xylenol orange hydroperoxide absorbance; Potency, µM (titrated, usually from 108 µM), inactives show at the highest dose activity change, negative = inhibition, most hits filed as inhibitors; 580,000 tested, 1.1% active; further: on the % scale 0 is the no-effect control and ±100 the full control effect
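Purified human 12hLO at 150 nM in 25 mM Hepes, 0.01% Triton X-100, pH 7.0, preincubated 15 min at room temperature with compound. Reaction started with 40 uM arachidonic acid, 30 min at room temperature. Hydroperoxide measured by Fe-xylenol orange, 573/405 nm absorbance ratio.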
* = called active by the depositor; [ ] = remark or other dose. Hits are enriched below; roughly 2.3% of the tested compounds scored in any of these assays. The call rests on the fitted dose curve; in most records, active means well fitted curve in the direction sought with a large enough effect; inconclusive means small, poorly fitted or top-dose-only effect, or another doubt; inactive means no such curve, though single readings can be large; an effect the other way counts as inactive or inconclusive. Potency means the concentration at half of the fitted maximal effect.

Screening COc1ccc(OCc2cccc(C(=O)NN)c2)cc1 returned GLP-1R agonist -4%, GLS inhibitor 13%, GLP-1R inv ag inconclusive, PTHR1 ag -26%, Glioma ERSR ind -13% and ALOX12 inh -18%.
For Cc1ccc(C(O)(c2ccccc2)c2ccccc2C(C)N(C)C)c(C)c1 (stereo unspecified) the results were GLP-1R agonist -7%, GLS inhibitor 1%, GLP-1R inv ag 10µM*, PTHR1 ag -29%, Glioma ERSR ind 0% and ALOX12 inh -17%.
For Cc1cc(C)n(CC(O)Cn2c3ccccc3c3ccccc32)n1 (stereo unspecified) the results were GLP-1R agonist 4%, GLS inhibitor -9%, GLP-1R inv ag 10µM*, PTHR1 ag -17%[57.5 µM], Glioma ERSR ind -6% and ALOX12 inh -13%.
`CC(C)(C)c1ccc(-c2nc(C#N)c(NCC3CCCO3)o2)cc1` (stereo unspecified) gave ALOX12 inh -5%.
COc1ccccc1CNC(=O)CCC[C@H]1NC[C@@H]2C[C@H]1CN(Cc1ccccc1)C2 was read as ALOX12 inh 10µM*.
`Cc1ccc(C(=O)O/N=C(\N)c2ccccn2)c(Cl)c1` gave GLP-1R agonist -8%, GLS inhibitor -2%, GLP-1R inv ag 1.1µM*, PTHR1 ag -32%, Glioma ERSR ind -14% and ALOX12 inh 24%.
`Cc1nn(Cc2c(F)c(F)c(F)c(F)c2F)c(C)c1NC(=O)c1ccc(COc2ccc(Cl)cc2Cl)o1` gave GLP-1R agonist 1%, GLS inhibitor -1%, GLP-1R inv ag 5µM*, PTHR1 ag -1%, Glioma ERSR ind -3% and ALOX12 inh -30%.
`Cc1nc(-c2cccs2)c(CC(=O)N2CCc3ccccc3C2)s1` gave ALOX12 inh 8.9µM*.
COc1ccc2nc(C)c(C(=O)N(C)CC34CC5CC(CC(C5)C3)C4)cc2c1 was read as ALOX12 inh -23%.
Screening Cc1c(C=O)c2ccccc2n1C returned ALOX12 inh -29%.
Screening CN(/N=C/c1cc(Br)cc(Br)c1O)c1ccccc1 returned GLP-1R agonist 2%, GLS inhibitor -1%, GLP-1R inv ag 16%, PTHR1 ag -14%, Glioma ERSR ind 1% and ALOX12 inh -19%.
COc1ccc(/C=N/NC(=S)N[C@H]2CC3CCC2C3)cc1 (stereo partly specified) was read as GLP-1R agonist 18%, GLS inhibitor 1%, GLP-1R inv ag inconclusive, PTHR1 ag inactive, Glioma ERSR ind 4% and ALOX12 inh 10µM*.
`O=C(OCc1c(F)cccc1Cl)c1ccc(C2Nc3ccccc3S(=O)(=O)N2)cc1` (stereo unspecified) gave ALOX12 inh -6%.
For Oc1ccc(N=Nc2cccc(Cl)c2)cc1C=Nc1ccc(N2CCOCC2)cc1 the results were GLP-1R agonist 0%, GLS inhibitor inconclusive, GLP-1R inv ag 22%, PTHR1 ag -18%, Glioma ERSR ind 1% and ALOX12 inh -22%.
O=C(c1cc(-c2cccs2)nc2ccccc12)N1CCC1 was read as ALOX12 inh 28%.
`O=C1NC(=O)/C(=C\c2ccc(N3CCOCC3)o2)N1` gave GLP-1R agonist 6%, GLS inhibitor 0%, GLP-1R inv ag 4%, PTHR1 ag -23%, Glioma ERSR ind -2% and ALOX12 inh 20µM*.
`O=C(CSc1nc2c(cnn2-c2ccc(F)cc2)c(=O)[nH]1)Nc1ccc(Br)cc1` gave GLS inhibitor 7.9µM*, GLP-1R inv ag 10%, PTHR1 ag inactive, Glioma ERSR ind -2% and ALOX12 inh -3%.
CCCCNCCCOc1cccc(Cl)c1Cl was read as GLP-1R agonist -1%, GLS inhibitor 4%, GLP-1R inv ag 7.9µM*, PTHR1 ag inactive, Glioma ERSR ind 5% and ALOX12 inh -12%.
`CN(C)CC/C=C1/c2ccccc2CS(=O)(=O)c2ccccc21` gave GLP-1R agonist 6%, GLS inhibitor -10%, GLP-1R inv ag 8%, PTHR1 ag -20%, Glioma ERSR ind -1% and ALOX12 inh 46%.
CC(C)CC(N)c1cn([C@@H](CCC(=O)O)C(=O)N2CCNCC2)nn1 (stereo partly specified) was read as GLP-1R agonist 8%, GLS inhibitor -2%, GLP-1R inv ag 11%, PTHR1 ag -18%, Glioma ERSR ind 2% and ALOX12 inh -2%.
For COc1ccc2cc3cc(C(=O)N4CC(C)CC(C)C4)oc3nc2c1 (stereo unspecified) the results were GLP-1R agonist 8%, GLS inhibitor -1%, GLP-1R inv ag inconclusive, PTHR1 ag -18% and Glioma ERSR ind -1%.
`Cc1ccc(-c2nnc(CSc3nnc(COc4ccccc4)n3-c3ccc(C)cc3)o2)cc1` gave GLP-1R agonist 3%, GLS inhibitor 6%, GLP-1R inv ag 0%, PTHR1 ag inactive, Glioma ERSR ind 1% and ALOX12 inh 0%.
O=C(CNCc1ccc(Cl)cc1)N1CCc2ccccc2C1 was read as GLP-1R agonist 7%, GLS inhibitor -1%, GLP-1R inv ag -2%, PTHR1 ag -8%, Glioma ERSR ind 5% and ALOX12 inh 32µM*.
Screening Cc1cccc(C)c1OCC(=O)NCc1nnc(SCC(=O)NC2CCCCC2C)n1C (stereo unspecified) returned GLP-1R agonist 6%, GLS inhibitor 2%, GLP-1R inv ag -12%, PTHR1 ag -17%, Glioma ERSR ind -3% and ALOX12 inh 7.1µM*.
`CC(C)COc1ccc(C(=O)Nc2sc3c(c2C(=O)O)CC(C)(C)OC3)cc1` gave GLP-1R agonist 1%, GLS inhibitor -3%, GLP-1R inv ag 11µM*, PTHR1 ag -32%, Glioma ERSR ind -3% and ALOX12 inh -8%.
For O=[N+]([O-])c1ccc(N/N=C/c2ccc[nH]2)cc1 the results were GLP-1R agonist -10%, GLS inhibitor 16%, GLP-1R inv ag inconclusive, PTHR1 ag -30%, Glioma ERSR ind 10% and ALOX12 inh 35µM*.
For Cc1ccc(C)c(NC(=S)NCCSc2ccc(Cl)cc2)c1 the results were GLP-1R agonist -3%, GLS inhibitor 0%, GLP-1R inv ag inconclusive, PTHR1 ag -42%, Glioma ERSR ind -4% and ALOX12 inh 28µM*.
Screening Cc1ccc2c(C)c(C(=O)Nc3nc(-c4ccc(C)s4)ns3)oc2c1 returned ALOX12 inh -26%.
`O=C(COC(=O)c1cc([N+](=O)[O-])ccc1N1CCOCC1)NCc1ccc(Cl)cc1Cl` gave GLP-1R agonist 7%, GLS inhibitor -3%, GLP-1R inv ag 11µM*, PTHR1 ag inactive, Glioma ERSR ind -2% and ALOX12 inh -17%.
For NC(=O)c1ccc(N2CCN(c3ccc(O)cc3)CC2)c([N+](=O)[O-])c1 the results were GLP-1R agonist 9%, GLS inhibitor 13µM*, GLP-1R inv ag -23%, PTHR1 ag -9%, Glioma ERSR ind -2% and ALOX12 inh inconclusive.
